Results reported in PubChem BioAssay (NCI).
Compounds without any hit were thinned out: in the full panel of roughly 79,000, 15% have a hit. Unmarked numbers belong to inactive results. Calls of active or inactive are those of the source. Cut-off read from the data, not from the text of the source: active = growth inhibition above about 70%; inactive = the rest.

Tests used:
[1] = NCI Yeast Anticancer Drug Screen. Data for the rad50 strain (AID 155);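 note: 0% = growth of vehicle-only cultures of the same strain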; conditions: S. cerevisiae rad50 strain growth inhibition, stronger effect = higher value
Method in brief: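 Cells are treated with compound, grown, and their growth is then scored against vehicle-only cultures of the same repair-deficient yeast strain.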

[2] = NCI Yeast Anticancer Drug Screen. Data for the mec2-1 strain (AID 157); conditions: S. cerevisiae mec2-1 strain, stronger effect = higher value
Method in brief: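 Growth inhibition is read against vehicle-treated controls after compound exposure of the mec2-1 yeast strain, which is defective in DNA damage repair or cell cycle control.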

[3] = NCI Yeast Anticancer Drug Screen. Data for the sgs1 mgt1 strain (AID 161);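 note: 0% = growth of cultures given vehicle only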; conditions: S. cerevisiae sgs1 mgt1 strain, stronger effect = higher value
Method in brief: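 Growth of a repair-deficient yeast mutant was monitored after compound treatment and expressed as inhibition relative to vehicle-treated cultures.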

[4] = NCI Yeast Anticancer Drug Screen. Data for the cln2 rad14 strain (AID 165);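 note: 0% = growth equal to vehicle treated cultures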; conditions: S. cerevisiae cln2 rad14 strain, stronger effect = higher value
Method in brief: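 Growth inhibition, relative to vehicle-treated controls, is the read-out. The test organism is a yeast strain with defined genetic alterations, cln2 rad14.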

[5] = NCI Yeast Anticancer Drug Screen. Data for the bub3 strain (AID 167); conditions: S. cerevisiae bub3 mutant strain, stronger effect = higher value
Method in brief: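 Part of a panel of yeast mutants defective in DNA damage repair or cell cycle regulation. Each strain is grown with compound, and inhibition is calculated relative to solvent-treated cultures.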

[6] = NCI Yeast Anticancer Drug Screen. Data for the mlh1 rad18 strain (AID 175); conditions: S. cerevisiae mlh1 rad18 strain growth inhibition, stronger effect = higher value
Method in brief: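 Cells of a genetically altered yeast strain, deficient in DNA damage repair, were treated with compound. Their growth was then compared with that of vehicle-treated cultures to give inhibition.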

[7] = at 5.0 µM (retest, dose inferred, filed as 0.5)
[8] = at 50.0 µM (retest, dose inferred, filed as 5.0)

Row | Compound | growth inhibition [1, 7] | growth inhibition [1, 8] | growth inhibition ([1]; at 50.0 µM) | growth inhibition [2, 7] | growth inhibition [2, 8] | growth inhibition ([2]; at 50.0 µM) | growth inhibition [3, 7] | growth inhibition [3, 8] | growth inhibition ([3]; at 50.0 µM) | growth inhibition [4, 7] | growth inhibition [4, 8] | growth inhibition ([4]; at 50.0 µM) | growth inhibition [5, 7] | growth inhibition [5, 8] | growth inhibition ([5]; at 50.0 µM) | growth inhibition [6, 7] | growth inhibition [6, 8] | growth inhibition ([6]; at 50.0 µM)
1 | CCOC(=O)/C(Cl)=C(\C)Nc1nc2c(ccc3ccccc32)s1 | 22% | 20% | 8.8% | 1% | 66% | 26.6% | -8% | 31% | -0.75% | 15% | 71% (active) | 97.3% (active) | -4% | 94% (active) | 94.9% (active) | 0% | 21% | 0.6%
2 | CCCCCCc1cc(C(=O)N/N=C\c2cccc([N+](=O)[O-])c2)c2ccccc2n1 | 0% | -7% | -40.9% | -1% | -2% | -9.2% | 2% | 7% | -19.9% | -5% | -17% | 41% | 0% | 5% | 1.45% | 0% | -7% | -9.4%
3 | COC(=O)[C@@H]1c2cc3c(c(O)c2[C@@H](OC)C[C@@]1(C)O)C(=O)c1c(O)cc2c(c1C3=O)OC1O[C@@]2(C)[C@H](O)[C@@H](N(C)C)[C@@H]1O | 15% | 98% (active) | 64.2% | 10% | 95% (active) | 94% (active) | 9% | 98% (active) | 94% (active) | 4% | 97% (active) | 87.5% (active) | 5% | 97% (active) | 92.8% (active) | 12% | 97% (active) | 92.4% (active)
4 | COc1cc2c(oc(=O)c3cc(C)cc(OC)c32)c2c(C3OC(C)C(O)C(C)(O)C3O)ccc(O)c12 (configuration not stated) | 80% (active) | 96% (active) | 90.2% (active) | 72% (active) | 97% (active) | 89.3% (active) | 79% (active) | 96% (active) | 90.4% (active) | 75% (active) | 94% (active) | 90% (active) | 83% (active) | 97% (active) | 89.8% (active) | 90% (active) | 96% (active) | 88.8% (active)
5 | CCCCC(CC)CCC(C)OC(=O)C(O)c1ccccc1 (configuration not stated) | -1% | 86% (active) | 61.8% | -6% | 87% (active) | 86.7% (active) | -4% | 85% (active) | 83% (active) | 1% | 82% (active) | 32.5% | 1% | 88% (active) | 75.5% (active) | -4% | 90% (active) | 87.8% (active)
6 | Oc1ccc2ccccc2c1/C=N\Sc1ccccc1 | 11% | 99% (active) | 97.5% (active) | 18% | 99% (active) | 99.3% (active) | 15% | 99% (active) | 98.5% (active) | 7% | 99% (active) | 41% | -2% | 99% (active) | 98.1% (active) | 6% | 99% (active) | 99% (active)
7 | CCOSc1ccccc1 | 3% | 50% | 34.3% | 5% | 63% | 32.7% | 3% | 74% (active) | 16.2% | 2% | 22% | 16.1% | 0% | 74% (active) | 20.6% | 21% | 93% (active) | 56.7%
8 | [C](#[C][Sn]([c]1ccccc1)([c]1ccccc1)[c]1ccccc1)[Sn]([c]1ccccc1)([c]1ccccc1)[c]1ccccc1 | 98% (active) | 95% (active) | 97.5% (active) | 99% (active) | 97% (active) | 98.3% (active) | 99% (active) | 97% (active) | 96.5% (active) | 98% (active) | 95% (active) | 98.4% (active) | 98% (active) | 96% (active) | 98.8% (active) | 98% (active) | 97% (active) | 96.9% (active)
9 | CC(Br)C(=O)c1ccc(OCc2ccccc2)cc1 (configuration not stated) | 15% | 84% (active) | 90.7% (active) | 14% | 99% (active) | 94.2% (active) | 8% | 75% (active) | 89.9% (active) | 22% | 78% (active) | 92.3% (active) | 6% | 99% (active) | 90% (active) | 13% | 94% (active) | 77.9% (active)
